Out of some 48,000 compounds screened, about 13,000 (27%) showed an effect of 50% or more. This is one part of the list.
The compounds below were run on Wolbachia pipientis (assay: Anti-Wolbachia Cell-Based Screen). Details: 5 µM.
Type: functional
Parameters: scale not given: in the data most compounds retested in dose-response had high values

SMILES	Percent Effect [%]
COc1ncc(CN2C[C@@H]3CC[C@@](O)(c4ccc(C)cn4)[C@@H]3C2)cn1.O=C(O)CC(O)(CC(=O)O)C(=O)O	114.7
CCOCCC(=O)NC1(c2cccc(Br)c2)CC1	2.519
Cc1nc[nH]c1-c1nccn1CCN1CCCC1=O	101.5
O=S(=O)(NCC1CCN(c2ccccn2)CC1)c1ccccc1F	-4.881
CC(C)c1noc(Cn2ncn3cccc3c2=O)n1	-11.32
CC(C)NC(=O)NCCCc1cc(N)n(-c2ccccc2)n1	-14.76
CCOCCNC(=O)C(CCSC)NC(=O)c1ccc2ccccc2n1 (stereo not given)	5.309
CCc1nc(C)c(C(=O)NCCNc2ncnc3sccc23)s1	-61.04
Cc1nn(C)c(N(C)C)c1CNCCNS(C)(=O)=O	-8.307
COCCN1C(=O)CO[C@H]2CN(CCCc3ccccc3)C[C@H]21	-4.545
O=C(c1cnc(-c2ccco2)s1)N1CCCCC1Cn1cccn1 (stereo not given)	80.46
Cc1nn(C)c(N(C)C)c1CNCc1cccc(Cn2ccnc2)c1	81.6
Cc1cccc2c1cnn2CCCNC(=O)CCCC(=O)O	-9.765
O=C(NC1CC1)N1Cc2[nH]nc(COc3cccnc3)c2C1.O=C(O)C(F)(F)F	-0.5105
CN(CCc1nc2ccccc2c(=O)[nH]1)CCC(F)(F)F	-6.377
Cc1cc(S(=O)(=O)Nc2cccc(-n3cccc3)c2)sc1C(=O)O	-5.79
CCN(Cc1nc2c(cnn2C)c(=O)[nH]1)c1cc(C)ccc1C	-12.64
CNc1nc(N2CCC3(CCCNC3=O)C2)nc2c1CCC2 (stereo not given)	-0.1969
CNC(=O)[C@@H]1COC[C@H]2CN(C(=O)c3ccc(OC)cc3)C[C@H]21	-23.66
O=c1nc(SCc2ccncc2)c2c(n1CCO)CCCC2	-12.21
O=C(CCCc1cccs1)N1CCC(N2CCNC2=O)CC1	94.13
CN(C)c1cc2c(nn1)CCN(C(=O)c1cc3ccccc3o1)C2	1.758
Fc1ccc2[nH]c(C3CCCN3Cc3c[nH]cn3)nc2c1 (stereo not given)	-35.05
CCOc1cc(C(=O)N2CCCC(n3nc(C)nc3C)C2)ccn1 (stereo not given)	108.5
Cc1nn(C)c(C)c1C1CCCN1C(=O)CCNS(C)(=O)=O (stereo not given)	101.1
O=C(CS(=O)(=O)c1ccccc1Cl)NC1CCCCNC1=O (stereo not given)	7.591
Cc1nccn1-c1cc(CNC(=O)N2CCSCC2)ccn1	-3.633
Cl.Fc1cccc(F)c1Cn1c(C2CCCNC2)cc2cccnc21 (stereo not given)	125.8
CCn1cc(NC(=O)NCC(O)c2ccccc2)cn1 (stereo not given)	-11.2
CCn1ncc(C(=O)N2CCCN(CCCc3ccccc3)CC2)c1C	5.21

From ChEMBL document CHEMBL3988442, “University of Dundee, Small-Polar-MMV Screening Library” (2021)
